{"source": "the supplement of paper PMC4166925", "note": "± gives the standard deviation of the averaged measurements. The full ranking holds about 33,000 sequences; the median of “E-score (dimensionless, -0.5 to 0.5)” is about -0.046, and the highest 2% start at about 0.36. Shown is part of a subset that was picked to be rich in the highest values.", "data": [{"system": "T1, SpTbr T-box DNA-binding domain (GST fusion)", "T1 sequence": "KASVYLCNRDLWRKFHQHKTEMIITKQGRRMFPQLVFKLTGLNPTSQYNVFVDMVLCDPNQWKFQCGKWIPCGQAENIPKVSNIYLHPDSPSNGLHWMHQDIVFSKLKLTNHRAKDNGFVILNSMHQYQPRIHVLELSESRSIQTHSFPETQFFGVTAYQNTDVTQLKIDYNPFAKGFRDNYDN", "assay": "PBM E-score of 8-mer (E-score (dimensionless, -0.5 to 0.5)); Tbr is Tbrain of the sea star Patiria miniata (Pm) or the sea urchin Strongylocentrotus purpuratus (Sp); higher = stronger binding preference", "settings": "the construct has about 5 more residues each side", "procedure,_shortened": "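GST-fused Tbr T-box DNA-binding domains (the whole T-box plus about five flanking residues) were expressed in BL21 E. coli at 20 °C and purified by glutathione affinity chromatography. Universal Agilent oligonucleotide arrays were made double-stranded by primer extension, incubated with 200 nM protein in PBS (pH 7.5), then scanned and quantified. Every ungapped 8-mer was scored from probe intensities. The Universal PBM Analysis Suite gave each word an enrichment E-score, averaged over duplicate arrays.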", "values": [{"sequence": "GCTCGCCC", "PBM E-score of 8-mer": "-0.196 ± 0.039"}, {"sequence": "AACAGGTG", "PBM E-score of 8-mer": "0.364 ± 0.028"}, {"sequence": "CGGCGCTA", "PBM E-score of 8-mer": "0.152 ± 0.019"}, {"sequence": "CACACTCG", "PBM E-score of 8-mer": "0.426 ± 0.019"}, {"sequence": "ACACATAA", "PBM E-score of 8-mer": "0.269 ± 0.016"}, {"sequence": "AACCACGG", "PBM E-score of 8-mer": "0.0188 ± 0.11"}, {"sequence": "CTTGACAA", "PBM E-score of 8-mer": "0.323 ± 0.011"}, {"sequence": "GTCACAAA", "PBM E-score of 8-mer": "0.125 ± 0.032"}, {"sequence": "GCAACACC", "PBM E-score of 8-mer": "0.439 ± 0.0069"}, {"sequence": "GAGGTGCC", "PBM E-score of 8-mer": "0.379 ± 0.019"}, {"sequence": "CTTCTCAC", "PBM E-score of 8-mer": "0.401 ± 0.011"}, {"sequence": "AGAAGACT", "PBM E-score of 8-mer": "-0.285 ± 0.046"}, {"sequence": "AGCGAAGA", "PBM E-score of 8-mer": "0.106 ± 0.019"}, {"sequence": "GGTTCGGA", "PBM E-score of 8-mer": "-0.2634 ± 0.0013"}, {"sequence": "GTGCGACA", "PBM E-score of 8-mer": "0.398 ± 0.012"}, {"sequence": "GTGTCAAA", "PBM E-score of 8-mer": "0.444 ± 0.0081"}, {"sequence": "CGTGCGAC", "PBM E-score of 8-mer": "0.238 ± 0.029"}, {"sequence": "GCGACACA", "PBM E-score of 8-mer": "0.31 ± 0.0039"}, {"sequence": "GGTGCATA", "PBM E-score of 8-mer": "0.0222 ± 0.011"}, {"sequence": "GACAACTC", "PBM E-score of 8-mer": "0.252 ± 0.019"}, {"sequence": "ACGAGGTC", "PBM E-score of 8-mer": "-0.114 ± 0.018"}, {"sequence": "ACGGCTCA", "PBM E-score of 8-mer": "-0.0392 ± 0.022"}, {"sequence": "CACAGACC", "PBM E-score of 8-mer": "-0.0948 ± 0.053"}, {"sequence": "CGGGTGCC", "PBM E-score of 8-mer": "0.18 ± 0.0043"}, {"sequence": "CTTCACAA", "PBM E-score of 8-mer": "0.32 ± 0.0058"}, {"sequence": "ACAAAACA", "PBM E-score of 8-mer": "0.0943 ± 0.064"}, {"sequence": "AACAATGA", "PBM E-score of 8-mer": "0.0839 ± 0.096"}, {"sequence": "GGGGGTGA", "PBM E-score of 8-mer": "0.289 ± 0.03"}, {"sequence": "AGTGGAGA", "PBM E-score of 8-mer": "-0.0675 ± 0.13"}, {"sequence": "AGCTGTGG", "PBM E-score of 8-mer": "0.129 ± 0.058"}, {"sequence": "CACCTTGG", "PBM E-score of 8-mer": "0.45 ± 0.005"}, {"sequence": "GTCATAAA", "PBM E-score of 8-mer": "-0.00255 ± 0.054"}, {"sequence": "GGTTGTTA", "PBM E-score of 8-mer": "0.213 ± 0.048"}, {"sequence": "GCGCTAAC", "PBM E-score of 8-mer": "0.388 ± 0.007"}, {"sequence": "AGGTGTTC", "PBM E-score of 8-mer": "0.3819 ± 0.00093"}, {"sequence": "ACAGAACA", "PBM E-score of 8-mer": "-0.0577 ± 0.043"}, {"sequence": "AGTAAATA", "PBM E-score of 8-mer": "-0.121 ± 0.066"}, {"sequence": "AAAGGCTC", "PBM E-score of 8-mer": "-0.214 ± 0.06"}, {"sequence": "AGTTAACG", "PBM E-score of 8-mer": "0.127 ± 0.006"}, {"sequence": "AAGGCACA", "PBM E-score of 8-mer": "-0.16 ± 0.04"}, {"sequence": "ACTTGATA", "PBM E-score of 8-mer": "0.108 ± 0.039"}, {"sequence": "GTTGTCTA", "PBM E-score of 8-mer": "-0.123 ± 0.027"}, {"sequence": "ATTGACAG", "PBM E-score of 8-mer": "0.102 ± 0.07"}, {"sequence": "AAAGGTGT", "PBM E-score of 8-mer": "0.469 ± 0.0063"}, {"sequence": "ACAAGAGG", "PBM E-score of 8-mer": "-0.0502 ± 0.064"}, {"sequence": "GTCCAGCA", "PBM E-score of 8-mer": "-0.295 ± 0.06"}, {"sequence": "ATGTGACA", "PBM E-score of 8-mer": "0.409 ± 0.0051"}, {"sequence": "GGCGTCAA", "PBM E-score of 8-mer": "0.412 ± 0.018"}, {"sequence": "ATTCACCG", "PBM E-score of 8-mer": "0.0187 ± 0.041"}, {"sequence": "ATTCACAA", "PBM E-score of 8-mer": "0.299 ± 0.061"}, {"sequence": "AGGCTTGG", "PBM E-score of 8-mer": "-0.225 ± 0.031"}, {"sequence": "AGCCAATG", "PBM E-score of 8-mer": "-0.218 ± 0.056"}, {"sequence": "CCACTATC", "PBM E-score of 8-mer": "0.129 ± 0.028"}, {"sequence": "AGCGCGAC", "PBM E-score of 8-mer": "0.253 ± 0.026"}, {"sequence": "ACGGCGTG", "PBM E-score of 8-mer": "0.232 ± 0.0069"}, {"sequence": "CACCGATC", "PBM E-score of 8-mer": "0.154 ± 0.014"}, {"sequence": "ATGGTGGC", "PBM E-score of 8-mer": "0.274 ± 0.028"}, {"sequence": "CGCGCGGC", "PBM E-score of 8-mer": "0.208 ± 0.04"}, {"sequence": "AGATGTTG", "PBM E-score of 8-mer": "0.0448 ± 0.039"}, {"sequence": "GAATCTGC", "PBM E-score of 8-mer": "-0.0922 ± 0.056"}, {"sequence": "CCTTTAAC", "PBM E-score of 8-mer": "0.141 ± 0.02"}, {"sequence": "TGTCAACA", "PBM E-score of 8-mer": "0.4051 ± 0.0019"}, {"sequence": "CCTCCTCA", "PBM E-score of 8-mer": "0.0831 ± 0.027"}, {"sequence": "ACACACCC", "PBM E-score of 8-mer": "0.33 ± 0.0064"}, {"sequence": "CTGCTAAC", "PBM E-score of 8-mer": "0.321 ± 0.029"}, {"sequence": "ACACTTCA", "PBM E-score of 8-mer": "0.412 ± 0.0084"}, {"sequence": "CCTCCTAA", "PBM E-score of 8-mer": "-0.2059 ± 0.001"}, {"sequence": "GATGACCC", "PBM E-score of 8-mer": "0.12 ± 0.0038"}, {"sequence": "AACAACAT", "PBM E-score of 8-mer": "0.187 ± 0.02"}, {"sequence": "AGGTGACC", "PBM E-score of 8-mer": "0.151 ± 0.0043"}, {"sequence": "AGGCGAGA", "PBM E-score of 8-mer": "0.373 ± 0.012"}, {"sequence": "CCCCTACG", "PBM E-score of 8-mer": "-0.185 ± 0.019"}, {"sequence": "ATAGCACG", "PBM E-score of 8-mer": "0.34 ± 0.0094"}, {"sequence": "ATCCTGTG", "PBM E-score of 8-mer": "0.00404 ± 0.015"}, {"sequence": "GTCAATAA", "PBM E-score of 8-mer": "0.129 ± 0.034"}, {"sequence": "GGGTGATA", "PBM E-score of 8-mer": "0.253 ± 0.0088"}, {"sequence": "ATGATGAA", "PBM E-score of 8-mer": "-0.154 ± 0.044"}, {"sequence": "ATCACACG", "PBM E-score of 8-mer": "0.417 ± 0.027"}, {"sequence": "AGGGTGTC", "PBM E-score of 8-mer": "0.401 ± 0.015"}, {"sequence": "GGGGTGTA", "PBM E-score of 8-mer": "0.167 ± 0.062"}, {"sequence": "AGGCGCGG", "PBM E-score of 8-mer": "0.291 ± 0.017"}, {"sequence": "ACACTCTC", "PBM E-score of 8-mer": "0.3695 ± 0.0036"}, {"sequence": "CCAACTCA", "PBM E-score of 8-mer": "-0.0818 ± 0.049"}, {"sequence": "GGATTGGA", "PBM E-score of 8-mer": "-0.187 ± 0.026"}, {"sequence": "CCCACACA", "PBM E-score of 8-mer": "0.199 ± 0.038"}, {"sequence": "ATGTGAAA", "PBM E-score of 8-mer": "0.263 ± 0.03"}, {"sequence": "AAGCTTAC", "PBM E-score of 8-mer": "-0.128 ± 0.056"}, {"sequence": "GTAGAAAA", "PBM E-score of 8-mer": "-0.0889 ± 0.057"}, {"sequence": "TAAGAACA", "PBM E-score of 8-mer": "-0.0304 ± 0.082"}]}]}
